{"source": "PubChem BioAssay AID651820", "about": "(National Center for Advancing Translational Sciences (NCATS), 2012)", "note": "About 12,000 (3.5%) of roughly 340,000 compounds were called active. Where a call stands in place of a potency, no number is given. Not shown: some 18% with an inconclusive outcome. The sample holds actives, similar compounds and a random draw of the others, so the mix is not that of the screen. The call rests on the fitted dose curve; in most records, active means well fitted inhibition curve with a large enough effect; inconclusive means small, poorly fitted or top-dose-only effect, or another doubt; inactive means no such curve, though single readings can be large or run the other way."}
{"test": "qHTS Assay for Inhibitors of Hepatitis C Virus (HCV)", "settings": "Huh7.5.1 HCVcc-Cre infection, luciferase reporter, 44 h; series mostly up to 41.8 µM", "source_text": "Hepatitis C virus (HCV) infects about 200 million people in the world. Many infected people progress to chronic liver disease including cirrhosis with a risk of developing liver cancer. To date, there is no effective vaccine for hepatitis C. Current therapy based on interferon is only effective in about half of the patients and is associated with significant adverse effects. The fraction of people with HCV who can complete a successful treatment is estimated to be no more than 10 percent. Recent development of direct-acting antivirals against HCV, such as protease and polymerase inhibitors, is promising but still requires combination with peginterferon and ribavirin for maximal efficacy. In addition, these agents are associated with high rate of resistance and many have significant side effects. Due to the lack of a culture system for infectious HCV, the search for new HCV drugs has been greatly hampered. […] High-throughput screening (HTS) with an infectious HCV system would cover the complete spectrum of potentially druggable targets in all stages of HCV lifecycle, and would have more biological relevance than other cell-based assays. Moreover, targeting several key processes in the viral life cycle may not only increase antiviral efficacy; more importantly, it may also reduce the capacity of the virus to develop resistance to the compound. The goal of this project is to identify novel HCV inhibitors as new therapies for hepatitis C, using a highly sensitive and specific assay platform which is based on a HCV infectious cell culture system established in the laboratory and adapted for high-throughput HCV drug screen. NIH Chemical Genomics Center [NCGC] NIH Molecular Libraries Probe Centers Network [MLPCN] MLPCN Grant: MH095511 Assay Submitter (PI): Jake Liang, NIDDK\nThe assay will start with plating 1,000 cells/well in 3 µL volume and culture for 4 h. Then 23 nL of compounds from the library collection will be added to each well, followed by adding 2.5 µL of HCVcc-Cre virus (~ 0.5 moi) and further cultured for 44 h before the luciferase assay. A volume of 4.5 µL luciferase substrates will be added to each well and the plates will be incubated at room temperature for 15 min. and then read for 15 sec. for the luciferase activity"}
{"smiles": "CC1(C)Cc2cccc(OCC(N)=O)c2O1", "Potency": "inactive"}
{"smiles": "COc1ccc(CNC(=O)C[C@H]2C[C@H](C(=O)N3CCOCC3)[C@@]3(C)c4[nH]c5cc(CCC(=O)N(C)C)ccc5c4CCN3C2=O)cc1OC", "Potency": "inactive"}
{"smiles": "COC(=O)C1=C(c2cc3ccccc3o2)C[C@@H]2CC[C@H]1N2C(=O)NC1CCCCC1", "Potency": "7.94 µM (active)"}
{"smiles": "COc1cccc(NC(=O)CSc2nnc(C3CCCCC3)n2N)c1", "Potency": "inactive"}
{"smiles": "O=C(Nc1cccc(NC(=O)c2cccc(F)c2)c1)c1ccccc1", "Potency": "inactive"}
{"smiles": "O=C(O[C@@H]1[C@H](Cc2ccccc2)NS(=O)(=O)[C@H]2C[C@@H]3C=C[C@]12O3)c1ccccc1Br", "Potency": "inactive"}
{"smiles": "C/[N+]([O-])=C\\c1ccc([N+](=O)[O-])o1", "Potency": "inactive"}
{"smiles": "CC(=O)Nc1ccc(NC(=O)C(C)OC(=O)C2CC(=O)N(CCc3ccccc3)C2)cc1", "note": "(stereo unspecified)", "Potency": "inactive"}
{"smiles": "CC(=O)N1c2ccc(S(=O)(=O)N3CCC(C(=O)NC4CCCC(C)C4C)CC3)cc2CC1C", "note": "(stereo unspecified)", "Potency": "inactive"}
{"smiles": "Cc1cccc(OCC(=O)OCC(=O)Nc2ccc(Cl)cn2)c1", "Potency": "inactive"}
{"smiles": "O=C(COc1coc(CN2CCN(c3ccccc3F)CC2)cc1=O)N1CCc2ccccc21", "activity change, negative = inhibition": "13.6% [at 8.37 µM] (inactive)"}
{"smiles": "Cc1ccc(OCC(O)CN2CCN(CC(O)COc3ccc(C)cc3Cl)CC2)c(Cl)c1", "note": "(stereo unspecified)", "Potency": "25.1 µM (active)"}
{"smiles": "Cc1ccc(S(=O)(=O)n2oc(=O)c(C3CCCCC3)c2N)cc1", "Potency": "inactive"}
{"smiles": "CCOc1ccc(C(CCc2ccccc2)NC(=O)c2ccc(OC)c(OC)c2)cc1OCC", "note": "(stereo unspecified)", "Potency": "10 µM (active)"}
{"smiles": "Cc1ccc(C(=O)CCC(=O)N(C)CC(=O)Nc2c(Cl)cccc2Cl)cc1", "Potency": "inactive"}
{"smiles": "CCOc1cc(C(=S)N2CCOCC2)ccc1O", "Potency": "inactive"}
{"smiles": "CCn1nc(NC(=O)c2ccco2)c2cc3ccc(C)cc3nc21", "Potency": "10 µM (active)"}
{"smiles": "Cc1ccc(S(=O)(=O)N2CCCC(C(=O)N3CCN(C)CC3)C2)cc1", "note": "(stereo unspecified)", "Potency": "inactive"}
{"smiles": "O=C(COC(=O)c1cccnc1Cl)NC(=O)NC1CCCCC1", "Potency": "inactive"}
{"smiles": "O=C(Nc1ccc(N2CCN(C(=O)c3ccccc3)CC2)c(Cl)c1)c1cccnc1", "Potency": "11.2 µM (active)"}
{"smiles": "COc1cc2nc(Cl)nc(NCCO)c2cc1OC", "Potency": "inactive"}
{"smiles": "O=C(Nc1cccc2c1CCCC2)c1ccc(F)cc1", "Potency": "inactive"}
{"smiles": "O=C(CCl)N(Cc1cccc([N+](=O)[O-])c1)c1cccc(Cl)c1", "Potency": "3.98 µM (active)"}
{"smiles": "O=C(NNC(=O)c1ccc(-c2ccccc2)cc1)Nc1ccccc1", "Potency": "inactive"}
{"smiles": "Cc1ccc(S(=O)(=O)N(C)c2ccc(OCC(=O)OCC(=O)N(CC#N)c3ccccc3)cc2)cc1", "Potency": "inactive"}
{"smiles": "CN1CCN(c2ccc(NC(=O)c3cc(Cl)c4c(c3)OCCO4)cc2)CC1", "Potency": "10 µM (active)"}
{"smiles": "COc1ccc(CNC2CCCCC2)cc1", "Potency": "inactive"}
{"smiles": "Cc1nn(C)cc1/C=C1\\CCC/C(=C\\c2cn(C)nc2C)C1=O", "Potency": "10 µM (active)"}
{"smiles": "O=C(NCCN1CCN(Cc2ccccc2)CC1)c1cc2c(=O)[nH]c3ccccc3c2s1", "Potency": "12.6 µM (active)"}
{"smiles": "CCOc1ccc(C(C)NC(=O)CN2C(=O)NC3(CCCCC3)C2=O)cc1OCC", "note": "(stereo unspecified)", "Potency": "inactive"}
{"smiles": "COc1cc(C(=S)NCc2ccccc2)cc(Br)c1O", "Potency": "inactive"}
{"smiles": "CCOc1ccc(/C=C(/C#N)c2nnc(N3CCOCC3)n2-c2ccccc2)cc1OC", "Potency": "inactive"}
{"smiles": "Cc1cc(Oc2ccc(Cl)cc2)nc(SCC(=O)c2ccccc2)n1", "Potency": "inactive"}
{"smiles": "CCN(CC)CCCNC(=O)c1c(O)c2cc(F)cc3c2n(c1=O)C(C)CC3", "note": "(stereo unspecified)", "Potency": "10 µM (active)"}
{"smiles": "Brc1ccc(OCCn2ccnc2)cc1", "Potency": "inactive"}
{"smiles": "C=CCn1c(SCC(=O)Nc2ccc(NC(C)=O)cc2)nc2sc(C)c(C)c2c1=O", "Potency": "inactive"}
{"smiles": "Nc1ccc2c(c1)C(O)c1ccc(Cl)cc1-2", "note": "(stereo unspecified)", "Potency": "inactive"}
{"smiles": "COC(=O)c1cc(-c2cccs2)nc2ccccc12", "Potency": "12.6 µM (active)"}
{"smiles": "CCOc1ccc(-n2c(O)c(/C=N/Nc3nc(C)cc(C)n3)c3ccccc3c2=O)cc1", "Potency": "2.24 µM (active)"}
{"smiles": "Cc1cccc(-n2ncc(C#N)c2-n2cccc2)c1", "Potency": "inactive"}
{"smiles": "Cc1cc(N2CCCC2)n2nc(C)c(-c3ccccc3)c2n1", "Potency": "inactive"}
{"smiles": "COc1cccc2sc(N(CCCN(C)C)C(=O)C(c3ccccc3)c3ccccc3)nc12", "Potency": "12.6 µM (active)"}
{"smiles": "c1ccc(-c2cc(-c3ccccc3)[nH]n2)cc1", "Potency": "inactive"}
{"smiles": "COc1cc(OC)cc(C(=O)Nc2ccc(S(=O)(=O)Nc3cc(C)on3)cc2)c1", "Potency": "inactive"}
{"smiles": "Cc1cccc(NC(=O)c2cccc(C(F)(F)F)c2)c1", "Potency": "inactive"}
{"smiles": "O=C(CN1CCN(c2ccccc2O)CC1)NC(=O)NCc1ccccc1", "Potency": "inactive"}
{"smiles": "Cn1c(=O)c(Sc2ccc(Cl)cc2)c(O)c2ccccc21", "Potency": "inactive"}
{"smiles": "CC(C)(C)c1ccc(C(=O)NCc2ccco2)cc1", "Potency": "inactive"}
{"smiles": "Cc1ccccc1NC(=O)NNC(=O)OC(C)(C)C", "Potency": "inactive"}
{"smiles": "CN(C)c1nc(N)nc(CSc2ccccn2)n1", "Potency": "inactive"}
{"smiles": "CC(C)(C)OC(=O)CNC(=O)c1[nH]cnc1C(=O)N[C@@H](CCCCN)C(=O)OC(C)(C)C", "Potency": "inactive"}
{"smiles": "O=C(Nc1cc(S(=O)(=O)N2CCOCC2)ccc1N1CCOCC1)c1c(F)cccc1Cl", "Potency": "inactive"}
{"smiles": "CCOc1ncccc1C(=O)OCC(=O)N1c2ccccc2CC1C", "note": "(stereo unspecified)", "Potency": "inactive"}
{"smiles": "CC(C)CN(C(=O)COC(=O)c1ccc(Cl)c(N)c1)c1c(N)n(Cc2ccccc2)c(=O)[nH]c1=O", "Potency": "inactive"}
{"smiles": "COc1ccc(NC(=O)C2=CC(c3ccc(OC)c(OC)c3)=NS(=O)(=O)N2C)cc1", "Potency": "8.91 µM (active)"}
{"smiles": "O=C(COC(=O)c1ccc(O)cc1O)NNC(=O)c1cccs1", "Potency": "inactive"}
{"smiles": "Cc1cccc(C)c1NC(=O)CN(C)C(=O)CCC(=O)c1ccccc1", "Potency": "inactive"}
{"smiles": "CCCCCCSc1ccc(-c2nc3ccc(Cl)cn3c2NCc2ccccc2)cc1", "Potency": "inactive"}
{"smiles": "O=S(=O)(Nc1ccc2ccccc2c1)N1CCCCC1", "Potency": "inactive"}
{"smiles": "O=C(COC(=O)c1ccc2ncsc2c1)Nc1ccc(Cl)cc1", "Potency": "inactive"}
{"smiles": "O=C1NC(c2ccccc2)Cc2ccncc21", "note": "(stereo unspecified)", "Potency": "inactive"}
{"smiles": "CCN1C(=O)[C@H]2[C@@H](c3ccc(C)cc3)N3C(=O)N(c4cccc(Br)c4)C(=O)[C@@]3(CC)[C@H]2C1=O", "Potency": "inactive"}
{"smiles": "COc1cc(CN2CCC(n3nccc3NC(=O)CCCc3ccccc3)CC2)ccc1O", "Potency": "inactive"}
{"smiles": "CCOc1cccc(C(=O)Nc2nnc(-c3cccs3)s2)c1", "Potency": "inactive"}
{"smiles": "CN1CCN(c2ccc([N+](=O)[O-])c(Sc3nc4ccccc4[nH]3)c2)CC1", "Potency": "inactive"}
{"smiles": "O=C(NCC1(N2CCCCC2)CCCCC1)c1ccc(NS(=O)(=O)c2ccc(F)cc2)cc1", "Potency": "inactive"}
{"smiles": "CCN(CC)S(=O)(=O)c1ccc(OC)c(NC(=O)CCc2c(C)noc2C)c1", "Potency": "inactive"}
{"smiles": "Cc1cc(C(=O)O)ccc1[N+](=O)[O-]", "Potency": "inactive"}
{"smiles": "COc1ccc(C(=O)NCC2CCCN2S(=O)(=O)c2cccs2)cc1OC", "note": "(stereo unspecified)", "Potency": "inactive"}
{"smiles": "O=C(COC(=O)Cc1c[nH]c2ccccc12)NCCc1ccccc1", "Potency": "inactive"}
{"smiles": "CCNC(=S)N(CCc1c(C)[nH]c2ccc(C)cc12)Cc1ccco1", "activity change, negative = inhibition": "1.39% [at 8.37 µM] (inactive)"}
